Data from PubChem BioAssay (NCI).
The panel holds about 79,000 compounds, 15% with a hit somewhere; the sample as a whole holds those more often. Unmarked numbers belong to inactive results. Calls of active or inactive are those of the source. No stated cut-off is given here; in the data, active means growth inhibition above about 70%; inactive means the rest.

Key:
[1] = NCI Yeast Anticancer Drug Screen. Data for the rad50 strain (AID 155);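 further: 0% = growth of vehicle-only cultures of the same strain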; details: S. cerevisiae rad50 strain growth inhibition; at 50.0 µM; hits give high values
How it was run: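 Yeast carrying a defined DNA repair defect were exposed to test compounds, and growth was compared with vehicle-treated controls to give percent inhibition.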

[2] = NCI Yeast Anticancer Drug Screen. Data for the mec2-1 strain (AID 157); details: S. cerevisiae mec2-1 strain, at 50.0 µM, hits give high values
How it was run: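 Each compound was tested on mec2-1 yeast, a strain altered in DNA damage repair or cell cycle control. Growth inhibition is reported relative to vehicle.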

[3] = NCI Yeast Anticancer Drug Screen. Data for the sgs1 mgt1 strain (AID 161);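 further: 0% = growth of cultures given vehicle only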; details: S. cerevisiae sgs1 mgt1 strain, at 50.0 µM, hits give high values
How it was run: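 Mutant yeast exposed to compound; growth scored against vehicle-only wells.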

[4] = NCI Yeast Anticancer Drug Screen. Data for the cln2 rad14 strain (AID 165);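 further: 0% = growth equal to vehicle treated cultures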; details: S. cerevisiae cln2 rad14 strain, at 50.0 µM, hits give high values
How it was run: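 Test compounds were added to cln2 rad14 yeast cultures; inhibition of growth was then determined by comparison with vehicle treatment.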

[5] = NCI Yeast Anticancer Drug Screen. Data for the bub3 strain (AID 167); details: S. cerevisiae bub3 mutant strain, at 50.0 µM, hits give high values
How it was run: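 Compounds were applied to a genetically altered yeast strain carrying a cell-cycle control defect. Growth inhibition was scored against vehicle-treated controls.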

[6] = NCI Yeast Anticancer Drug Screen. Data for the mlh1 rad18 strain (AID 175); details: S. cerevisiae mlh1 rad18 strain growth inhibition; at 50.0 µM; hits give high values
How it was run: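 Inhibition values reflect reduced growth of mutant yeast versus vehicle-treated controls following compound exposure; the mutations affect DNA damage repair.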

SMILES | growth inhibition [1] | growth inhibition [2] | growth inhibition [3] | growth inhibition [4] | growth inhibition [5] | growth inhibition [6]
Cc1ccc(C(=Nc2ccccc2)N=S(c2ccccc2)c2ccccc2)cc1 | -2.2% | 5.6% | -19% | -16.1% | 2.55% | -30.6%
CC12CCC3C(CC=C4CC(O)CCC43C)C1CCC(=O)N2 (configuration not stated) | 5.2% | -3.55% | -10.2% | 7.95% | -10.2% | -1%
CCOC(=O)CCC(NC(=O)c1ccc(Nc2cnc3cc(C(F)(F)F)ccc3n2)cc1)C(=O)OCC (configuration not stated) | 0.1% | -12.8% | -5.85% | 19.9% | 3.4% | -4.65%
O=C(CCCn1cnc([N+](=O)[O-])n1)NCCn1ccnc1[N+](=O)[O-] | -3.1% | -7.3% | -10.3% | -5.1% | -13.6% | -26.3%
CC(=O)NC1CCCC(CC2CCCCC2)C1 (configuration not stated) | 18.4% | 0.45% | -7.8% | -56% | 17.6% | -14.9%
COc1nc(NC2OCC(OC(C)=O)C(OC(C)=O)C2OC(C)=O)c(-c2csc(N)n2)c(=O)n1C (configuration not stated) | -1.9% | -21.9% | -14.6% | 13.6% | -2.3% | 6.85%
N#CC1C2C1C1C=CC2n2c(=O)n(-c3ccccc3)c(=O)n21 (configuration not stated) | 3% | 2.5% | 3.25% | 27.4% | 7.15% | 4.95%
CCOC(=O)c1cnc2c(ccc3ncccc32)c1OCC | -12.2% | -23.1% | 7.8% | 17.2% | 10.8% | 12.1%
CCCCC(CC)COS(=O)(=O)O (configuration not stated) | -16.3% | 2.25% | -30.9% | -42% | -27% | -42%
CCC1=C[C@H]2CN(CCc3c([nH]c4ccccc34)[C@@](C(=O)OC)(c3cc4c(cc3OC)N(C)[C@H]3[C@@](O)(C(=O)NC)[C@H](OC(C)=O)[C@]5(CC)C=CCN6CC[C@]43[C@@H]65)C2)C1 | 2.65% | -1.75% | 12.8% | -2.05% | 16.4% | -12.4%
CC(C)OP(=O)(OC(C)C)c1ccc2c(c1)OCCOCCOCCOCCO2 | -2.9% | -11.3% | 9.2% | 4.2% | -0.15% | 21.4%
C[N+](C)(C)CC(=O)N/N=C(/Cc1nc2ccc([N+](=O)[O-])cc2[nH]c1=O)C(=O)Nc1cc(C(F)(F)F)ccc1Cl | -13.2% | 3.7% | 3.35% | 8.55% | -5.4% | 16.2%
CCOC(=O)C(NC(=O)Cc1ccccc1)C(=O)OCC | 10.8% | 10.3% | -0.75% | 10.8% | 14.9% | -17.9%
O=C(Nc1cccc(O)c1)c1ccccc1Cl | 9.3% | -6% | -15.4% | -86.3% | -11.9% | -30.1%
CCCCN=CC(Cl)(Cl)C(=O)OCC | -13.2% | -21.6% | -8.35% | 4.05% | -10.9% | -19.7%
OC(c1ccccc1)(c1ccccc1)C1CC1 | 6.2% | -6.9% | 1.6% | 7% | -19.2% | 10.9%
C/C(N=NS(=O)(=O)c1ccc(C)cc1)=C1\C=CC=CN1O | -15.9% | -14.7% | -6.9% | -1% | -2.85% | -11.9%
O=C1c2ccccc2C(=O)N1CC#CCN1C(=O)c2ccccc2C1=O | -6.95% | -31.8% | 19.6% | -5.05% | -2.65% | -5.75%
Cc1cccc(NC(=O)COc2ccc(Cl)cc2)c1C | 12.4% | 8.6% | 5.1% | -15.2% | 13.1% | -4.7%

SMILES | growth inhibition [1] | growth inhibition [2] | growth inhibition [3] | growth inhibition [4] | growth inhibition [5] | growth inhibition [6]
Cc1ccnc(NC(=O)Nc2ccc(C)cc2[N+](=O)[O-])c1 | 18.4% | 26.7% | 20.4% | 8.35% | 18.1% | 24%
CC(=O)O[C@H]1CC[C@@]2(C)[C@@H](CC[C@@H]3[C@@H]2CC[C@]2(C)[C@@H](C(=O)CCC(F)(F)F)CC[C@@H]32)C1 | 16.9% | 20.9% | 33.6% | 23.3% | 0.15% | 18.9%
COc1ccc2c(c1C)OC(C)C2=O (configuration not stated) | 9.65% | 5.05% | -3.9% | -21.1% | -15.9% | 0.7%
COCc1ccnn1-c1ccccc1C | -5.85% | 13.5% | 9.3% | -8.45% | 5.2% | -6.05%
O=CNCCc1ccc2c(c1)[nH]c1ccccc12 | 8.45% | 16.1% | 12.9% | -11.3% | -13.2% | 20.6%
CC(=O)O[C@@H]1[C@H]2[C@@H](OC(=O)c3ccccc3)[C@@H](C)C[C@]2(O)[C@H](OC(C)=O)[C@@]2(C)[C@@H]3C[C@@](C)(OC(C)=O)C[C@@H](OC(C)=O)[C@@]3(OC(C)=O)C[C@@]12C | -7.55% | -7.05% | -3.8% | -32.8% | -6.35% | -50.5%
NCCCCCCCCCCCCN | -6.15% | -11.8% | -0.3% | -37.2% | -13.5% | 19%
CN1CCC(CNc2ccccc2)CC1 | 3.6% | -0.5% | 6.05% | -20.5% | 14.5% | 3.45%
Nc1ccc2c(c1)C(=O)CCCC2 | 1.55% | -8.95% | -2.15% | -10.1% | 1.25% | 14.1%
C=CCN1C(=O)NC(=O)C1c1ccsc1 (configuration not stated) | -14.7% | -0.25% | -22.2% | -34.2% | -1.45% | 2.6%
O=S(Cc1ccccc1)CC(O)CO (configuration not stated) | -24.9% | 5.95% | 2.7% | -41.2% | 10.3% | -0.85%
CS(=O)(=O)OCC1OC(n2ccc(NC(=O)c3ccccc3)nc2=O)CC1OS(C)(=O)=O (configuration not stated) | 0.5% | -16.9% | -5.8% | -11.7% | -14.8% | -4%
CC(/C=N/NC1=NCCCN1)=N\NC1=NCCCN1 | -7.05% | -8.75% | -14.3% | 8.25% | 2.9% | -12.2%
C[N+](C)(C)CC(=O)NC(=O)N/N=C\C(CC#N)CN(Cc1ccccc1)Cc1ccccc1 (configuration not stated) | 23.5% | 13.7% | 19.1% | 10.6% | 2.35% | 12.2%
CC(C)Cc1ncnc2n[nH]nc12 | 1.65% | 8.5% | 35.5% | 35.4% | 20.4% | 17.8%
C1CCN(CCC2CCNCC2)C1 | 5.5% | -19.4% | -15.1% | 13.5% | -1% | 3.8%
C=C1C(=O)C[C@H]2[C@H]3CC[C@H](C(=O)O)[C@]12CC3(C)C | 90.8% (active) | 93.8% (active) | 93.8% (active) | 87.7% (active) | 92.2% (active) | 92.1% (active)
COC(=O)c1c(C=O)cccc1[N+](=O)[O-] | 22.7% | -0.05% | 1.75% | 0.7% | -14.1% | 15.2%
